An excerpt weighted towards active compounds, which were near 2.8% of everything screened.
dFosB activator – mouse delta FosB homodimer activation; P13346; purified delta FosB, TAMRA-CDK5 oligo fluorescence polarization; percent of positive-control signal above neutral wells; activation, % at 25 µM; 0.99% of 340,000 active;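 active = mean activation above about 17%, with every replicate also reaching it, limit read from the data, passing the limit was not always enough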
Target sequence (P13346 whole entry, looked up): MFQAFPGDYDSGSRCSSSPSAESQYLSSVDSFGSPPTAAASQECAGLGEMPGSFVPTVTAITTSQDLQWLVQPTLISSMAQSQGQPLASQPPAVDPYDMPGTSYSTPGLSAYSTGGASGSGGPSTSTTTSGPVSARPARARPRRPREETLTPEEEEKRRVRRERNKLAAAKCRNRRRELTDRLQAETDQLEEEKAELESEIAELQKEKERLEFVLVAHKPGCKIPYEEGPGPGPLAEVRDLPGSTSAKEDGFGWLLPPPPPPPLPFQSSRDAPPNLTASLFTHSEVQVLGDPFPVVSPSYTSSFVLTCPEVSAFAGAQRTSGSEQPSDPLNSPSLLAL
CDK5 p35 inh – inhibitors of human CDK5/p35 kinase; Q00535+Q15078; Recombinant CDK5/p35, ADP-Glo luminescence, 60 min; 0.01% of 330,000 active; inhibition, % at 10 µM; AID 488839;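 active = highest replicate inhibition of at least 50% and at least 75% of replicates reaching 50%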;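 also: plate controls were DMSO neutral control for no effect and GW8510 at 10 µM for full effect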
SIRT5 block – inhibitors of human sirtuin-5 desuccinylase. inhibition, % at 15 µM. Q9NXA8. Purified SirT5, succinyl-peptide AMC, trypsin-coupled fluorescence. 1.1% of 330,000 active; in the data active = inhibition above about 15%
FGF22 binding – binders of recombinant human FGF22 by thermal shift; SYPRO orange fluorescence; percent of sucrose octasulfate shift, DMSO zero; activity (Tm shift, normalised), % at 9.99 µM; 1.5% of 340,000 active;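 active = mean Tm shift, scaled 0 neutral to 100 positive control, at about 1.3% or above, every replicate too, limit read from the data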
Target sequence (Q9HCT0 whole entry, looked up): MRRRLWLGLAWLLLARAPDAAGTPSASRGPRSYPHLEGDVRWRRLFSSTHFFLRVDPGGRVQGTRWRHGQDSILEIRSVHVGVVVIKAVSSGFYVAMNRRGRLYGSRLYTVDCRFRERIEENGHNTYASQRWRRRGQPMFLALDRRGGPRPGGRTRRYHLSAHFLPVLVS
PglD DTNB – PglD (C. jejuni) enzyme inhibition; inhibition, % at 12.5 µM; AID 602405; purified PglD enzyme, DTNB colorimetric CoA detection; 0.098% of 360,000 active; in the data active = inhibition above about 16%, passing the limit was not always enough
PvdQ inh – blocks Pseudomonas aeruginosa PvdQ acylase activity; purified PvdQ acylase, fluorescence plate reader; inhibition, % at 10 µM; 0.063% of 340,000 active; AID 488965; in the data active = inhibition above about 30%, passing the limit was not always enough;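 also: 0% = vehicle neutral wells and 100% = reference inhibitor wells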
Active calls of the source: *; . = no result shown; ! = a repeat was not active.

SMILES	dFosB activator	CDK5 p35 inh	SIRT5 block	FGF22 binding	PglD DTNB	PvdQ inh
C[C@H](CO)N1C[C@H](C)[C@H](CN(C)S(=O)(=O)c2cccs2)OCc2ccccc2-c2ccccc2C1=O	.	.	6	0	2	.
C[C@H](CO)N1C[C@H](C)[C@H](CN(C)S(=O)(=O)c2ccc(Cl)cc2)OCc2ccccc2-c2c(n(C)c3ccccc23)C1=O	.	.	22*!	0	-3	.
O=C(CCN1C(=O)/C(=C/c2cccs2)SC1=S)Nc1ccccc1O	21*	-1	-4	0	10	2
COc1ccc(S(=O)(=O)Nc2ccc3c(c2)C(=O)N([C@@H](C)CO)C[C@@H](C)[C@H](CN(C)S(=O)(=O)c2cn(C)cn2)OCCCC[C@@H](C)O3)cc1	.	.	1	0	-1	.
Cc1cc(O)c(/C=N/c2ccccn2)c(=O)o1	-11	0	0	.	-2	-8
Cc1ccccc1S(=O)(=O)N1CC[C@@H]2[C@H](CO)Nc3ccc(-c4ccccc4F)cc3[C@@H]21	.	.	1	1	0	.
Cn1nnc2cc(NC(=O)Nc3ccccc3F)ccc21	.	.	-4	0	1	.
CCOC(=O)c1cc2c(=Cc3ccc(N(C)C)cc3)c3ccccc3n2[n+]1C	46*	6	0	0	.	8
Cc1ccc(S(=O)(=O)N(C)C[C@H]2Oc3c(NS(=O)(=O)c4ccccc4)cccc3C(=O)N([C@@H](C)CO)C[C@@H]2C)cc1	.	.	-2	0	-3	.
C[C@H]1CN([C@@H](C)CO)C(=O)CCCn2nncc2CO[C@@H]1CN(C)C(=O)c1ccc2ccn(C)c2c1	.	.	38*!	0	1	.
CCNC(=O)[C@H]1[C@H](CO)[C@H]2Cn3c(ccc(/C=C/c4ccccc4)c3=O)[C@H]2N1C(C)=O	.	.	-121	0	-15	.
COc1ccc(CNC(=O)C[C@@H]2C[C@@H]3c4cc(NS(C)(=O)=O)ccc4O[C@@H]3[C@@H](CO)O2)cc1	.	.	-4	0	3	.
CCCNC(=O)N1[C@@H]2CN(C(=O)C3CCOCC3)c3ccccc3[C@@H]2[C@@H]1CO	.	.	0	0	-2	.
COc1ccc(NC(=O)C(c2ccccc2)c2ccccc2)cn1	-4	-2	1	43*	.	-15
COc1ccc(C(=O)N2CCCC(CCC(=O)NCc3ccc(F)c(F)c3)C2)o1 (stereo not drawn)	-3	-1	2	43*	-6	-15
CC(C)(C)NC(=O)NC(=O)CN1CCCCC1	-4	-2	-3	43*	.	-2
COc1cc(CNCCc2c[nH]c3ccccc23)cc(Cl)c1OCC(N)=O	-9	-2	2	44*	-1	-12
O=C(NC1CCCCC1)[C@H]1[C@H](CO)[C@H]2Cn3c(cccc3=O)[C@H]2N1CC1CCOCC1	.	.	-2	0	-1	.
Cc1ccc(/C=C/C(=O)O)cc1S(=O)(=O)Nc1ccccc1C(=O)O	1	-1	0	43*	.	-11
CC1=NOC(=O)/C1=C\c1ccc(-c2ccc(Cl)c(C(=O)O)c2)o1	-2	1	22*	0	.	5
O=C(O)c1ccc(N/N=C/C2=C(N3CCOCC3)C(=C\c3ccccc3)/CC2)cc1	-1	0	19*	0	2	5
C[C@@H]1CN([C@@H](C)CO)C(=O)CCCn2nncc2CO[C@@H]1CN(C)S(=O)(=O)c1ccc(Cl)cc1	.	.	0	0	0	.
C[C@@H]1CCCCO[C@@H](CN(C)C(=O)Nc2ccc(F)cc2)[C@H](C)CN([C@H](C)CO)C(=O)c2cc(NS(C)(=O)=O)ccc2O1	.	.	-2	0	-2	.
Cc1cccc(NC(=S)NC(=O)c2oc3ccccc3c2C)n1	-1	-4	-3	43*	9	-21
CCN(CC)C(=O)COc1c(-c2ccco2)oc2ccccc2c1=O	-5	1	-3	0	2	1
SMILES	dFosB activator	CDK5 p35 inh	SIRT5 block	FGF22 binding	PglD DTNB	PvdQ inh
COc1ccc(-c2cc3c(=O)n(CC(=O)NCCCc4ccccc4)ncn3n2)cc1	0	-1	-8	0	-4	-6
CCN(CC)S(=O)(=O)c1ccc(NC(=O)Cn2c(=O)oc3ccccc32)cc1	4	0	.	.	2	-9
CC(=O)OC1CCC2(C)C(CCC3C2CC(=O)C2(C)C3CC(C3CCCC3=O)C2C(C)=O)C1 (stereo not drawn)	-11	-1	15*	0	2	-17
CO[C@H]1CN(C)C(=O)c2ccc(NC(=O)c3ccccc3F)cc2OC[C@@H](C)N(CC2CC2)C[C@H]1C	.	.	-6	0	-2	.
Nc1ncccc1OCc1cccc(C(F)(F)F)c1	-1	1	-5	0	.	8
CCN(CC)CCN(C(=O)c1ccc2ccccc2c1)c1nc2cc3c(cc2s1)OCO3	53*	1	-2	0	1	7
C[C@H]1CN([C@@H](C)CO)C(=O)Cc2cc(NC(=O)CCCCCC(=O)Nc3ccccc3N)ccc2O[C@H]1CN(C)Cc1ccc(Cl)c(Cl)c1	.	.	5	0	0	.
Nc1ccc(NC(=O)c2ccco2)c(Cl)c1	-1	-1	-2	44*	-3	-13
CNC[C@@H]1Oc2ccc(N(C)C)cc2C(=O)N([C@@H](C)CO)C[C@H]1C	.	.	4	.	.	.
Cc1ccc2nc3c(c(C(=O)OCC(=O)NC4CCS(=O)(=O)C4)c2c1)CCCC3 (stereo not drawn)	-16	0	.	43*	.	16
O=C(C[C@H]1C=C[C@H](NS(=O)(=O)c2ccc(F)cc2)[C@H](CO)O1)NCc1ccc(Cl)c(Cl)c1	.	.	-1	0	3	.
CC(C)CC#Cc1ccc2c(c1)O[C@H](CN(C)Cc1cccnc1)[C@@H](C)CN([C@@H](C)CO)S2(=O)=O	.	.	18*	.	.	.
Cc1cc(C(F)(F)F)c2c(N)c(C(=O)NCc3ccc(Cl)cc3)sc2n1	.	.	.	43*	.	.
CCOc1cc(NC(=S)NCCc2ccccc2)c(OCC)cc1NC(C)=O	2	-12	-2	43*	.	9
O=C(C1=C[C@@H](c2ccc(C(F)(F)F)cc2)C[C@@H](OCc2ccc(CO)cc2)O1)N1CCCC1	.	.	2	-1	.	.
CCn1cc(/C=N/NC(=O)COc2cccc3cccnc23)c2ccccc21	-5	-2	.	.	.	2
Cc1ccc(CC(=O)Nc2ccncc2)cc1	3	-2	0	44*	0	-5
C=CCn1c(=S)[nH]c2ccccc2c1=O	2	2	.	.	-3	-15
CN1CCN(C(=S)NC(=O)/C=C/c2ccccc2Cl)CC1	-8	2	3	43*	.	-11
CN1CCN(C(=O)C[C@H]2CC[C@@H]3[C@H](COC[C@@H](O)CN3C(=O)Nc3ccc(Cl)cc3)O2)CC1	.	.	-5	0	0	.
CCCNC(=O)N1CC2(C1)[C@H](c1ccccc1)[C@H](CO)N2Cc1cccc(F)c1	.	.	24*	0	.	.

Screening data as filed in PubChem.
